Laboratory results taken from the supplement of paper PMC10477191.
± gives the standard deviation of the averaged measurements.

These molecules were tested on Drosophila ezoana antennal basiconic sensillum ab8 (assay: odor-evoked OSN spike response (post minus pre-stimulus); higher = stronger neuronal excitation). Conditions: odor dilution: 10^-4.
Method: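 Single sensillum recordings from antennal basiconic sensilla of D. ezoana. A 500 ms pulse of odorant (10^-4 in mineral oil or DMSO) was delivered; the response is the change in action potential frequency between the 1 s pre- and post-stimulus windows (spikes/s).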

SMILES | odor-evoked OSN spike response
CC(C)=O [acetone] | 66.9 ± 31 spikes/s
